Measured values as given in ChEMBL document CHEMBL1961873, “Compounds: GSK PKIS; Assays: Nanosyn kinase panel” (2012).
Where “and” joins values, the source holds several entries; their conditions need not be identical. Equal values may be shown once.

Tests used:
[1] = molecular target: High affinity nerve growth factor receptor (Homo sapiens) (UniProt P04629); conditions: at 1 µM;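 also: each value is the mean percent inhibition of TRKA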
[2] = molecular target: BDNF/NT-3 growth factors receptor (Homo sapiens) (UniProt Q16620); conditions: at 0.1 µM
[3] = molecular target: BDNF/NT-3 growth factors receptor (Homo sapiens) (UniProt Q16620); conditions: at 1 µM
[4] = molecular target: NT-3 growth factor receptor (Homo sapiens) (UniProt Q16288); conditions: at 0.1 µM
[5] = molecular target: NT-3 growth factor receptor (Homo sapiens) (UniProt Q16288); conditions: at 1 µM
[6] = molecular target: T1, Tyrosine-protein kinase TXK (Homo sapiens) (UniProt P42681); conditions: at 0.1 µM
T1 sequence (whole entry): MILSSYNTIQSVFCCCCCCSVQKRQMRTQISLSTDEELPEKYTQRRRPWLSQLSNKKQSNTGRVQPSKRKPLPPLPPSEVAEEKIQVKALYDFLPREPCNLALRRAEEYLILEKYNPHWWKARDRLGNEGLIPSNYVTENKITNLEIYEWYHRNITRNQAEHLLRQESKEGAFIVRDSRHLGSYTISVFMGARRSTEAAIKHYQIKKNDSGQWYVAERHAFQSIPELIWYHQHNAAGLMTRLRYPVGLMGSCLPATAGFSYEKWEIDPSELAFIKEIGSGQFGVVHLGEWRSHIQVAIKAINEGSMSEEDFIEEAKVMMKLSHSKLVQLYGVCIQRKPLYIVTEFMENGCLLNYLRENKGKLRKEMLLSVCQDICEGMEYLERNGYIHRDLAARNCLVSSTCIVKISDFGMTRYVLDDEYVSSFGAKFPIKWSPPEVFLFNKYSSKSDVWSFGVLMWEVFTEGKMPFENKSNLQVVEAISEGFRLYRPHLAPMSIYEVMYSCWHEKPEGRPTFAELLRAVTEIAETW

[7] = molecular target: T1, Tyrosine-protein kinase TXK (Homo sapiens); conditions: at 1 µM
[8] = molecular target: Non-receptor tyrosine-protein kinase TYK2 (Homo sapiens) (UniProt P29597); conditions: at 0.1 µM;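 also: each value is a mean of the inhibition readings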
[9] = molecular target: T2, Dual specificity protein kinase TTK (Homo sapiens) (UniProt P33981); conditions: at 1 µM;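 also: reported figures are mean TTK inhibition at 1 µM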
T2 sequence (whole entry): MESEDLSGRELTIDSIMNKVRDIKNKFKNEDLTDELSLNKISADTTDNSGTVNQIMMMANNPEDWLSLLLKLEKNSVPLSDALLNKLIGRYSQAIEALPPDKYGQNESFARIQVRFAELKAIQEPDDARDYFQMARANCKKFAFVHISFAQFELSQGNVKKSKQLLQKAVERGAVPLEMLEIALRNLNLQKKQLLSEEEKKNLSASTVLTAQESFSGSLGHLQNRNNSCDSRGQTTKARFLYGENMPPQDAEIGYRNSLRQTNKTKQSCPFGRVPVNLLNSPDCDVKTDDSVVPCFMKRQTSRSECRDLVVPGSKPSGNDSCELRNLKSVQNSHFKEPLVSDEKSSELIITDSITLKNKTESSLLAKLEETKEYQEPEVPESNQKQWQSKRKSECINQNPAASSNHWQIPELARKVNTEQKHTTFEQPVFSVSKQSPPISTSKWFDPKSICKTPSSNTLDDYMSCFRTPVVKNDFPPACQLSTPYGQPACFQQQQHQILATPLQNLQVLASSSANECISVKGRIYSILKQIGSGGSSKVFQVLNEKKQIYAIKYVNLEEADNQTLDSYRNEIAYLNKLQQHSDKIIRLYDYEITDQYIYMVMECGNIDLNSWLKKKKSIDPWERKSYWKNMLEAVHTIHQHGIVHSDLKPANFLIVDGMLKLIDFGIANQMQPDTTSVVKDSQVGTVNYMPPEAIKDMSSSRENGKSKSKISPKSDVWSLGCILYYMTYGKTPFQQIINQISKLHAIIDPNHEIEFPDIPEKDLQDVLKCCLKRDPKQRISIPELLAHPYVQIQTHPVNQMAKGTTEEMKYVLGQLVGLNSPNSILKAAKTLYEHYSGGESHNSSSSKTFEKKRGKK

[10] = molecular target: T3, Aurora kinase A (Homo sapiens) (UniProt O14965); conditions: at 0.1 µM
T3 sequence (whole entry): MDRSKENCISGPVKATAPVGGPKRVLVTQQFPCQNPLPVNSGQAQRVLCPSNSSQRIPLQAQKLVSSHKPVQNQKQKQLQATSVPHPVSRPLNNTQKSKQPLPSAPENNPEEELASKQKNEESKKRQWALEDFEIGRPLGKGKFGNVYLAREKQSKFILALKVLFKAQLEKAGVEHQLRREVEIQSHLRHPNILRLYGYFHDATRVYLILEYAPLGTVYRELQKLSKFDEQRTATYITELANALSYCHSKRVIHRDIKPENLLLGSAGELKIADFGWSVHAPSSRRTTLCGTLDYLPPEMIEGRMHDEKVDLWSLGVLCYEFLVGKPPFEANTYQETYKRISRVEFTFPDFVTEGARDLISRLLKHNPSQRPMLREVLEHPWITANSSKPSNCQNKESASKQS

[11] = molecular target: T3, Aurora kinase A (Homo sapiens); conditions: at 1 µM
[12] = molecular target: Aurora kinase B (Homo sapiens) (UniProt Q96GD4); conditions: at 0.1 µM
[13] = molecular target: Aurora kinase B (Homo sapiens) (UniProt Q96GD4); conditions: at 1 µM
[14] = molecular target: T4, Aurora kinase C (Homo sapiens) (UniProt Q9UQB9); conditions: at 0.1 µM
T4 sequence (whole entry): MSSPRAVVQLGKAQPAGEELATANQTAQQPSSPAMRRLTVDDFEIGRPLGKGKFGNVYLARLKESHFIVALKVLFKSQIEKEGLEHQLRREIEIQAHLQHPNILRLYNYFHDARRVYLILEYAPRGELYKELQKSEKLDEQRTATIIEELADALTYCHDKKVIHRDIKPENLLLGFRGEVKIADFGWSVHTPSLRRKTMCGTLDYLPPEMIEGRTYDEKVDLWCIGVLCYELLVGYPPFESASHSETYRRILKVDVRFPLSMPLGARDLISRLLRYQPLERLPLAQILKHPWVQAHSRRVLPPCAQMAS

[15] = molecular target: T4, Aurora kinase C (Homo sapiens); conditions: at 1 µM
[16] = molecular target: Serine/threonine-protein kinase 10 (Homo sapiens) (UniProt O94804); conditions: at 0.1 µM
[17] = molecular target: Serine/threonine-protein kinase 10 (Homo sapiens) (UniProt O94804); conditions: at 1 µM
[18] = molecular target: T5, Mitogen-activated protein kinase kinase kinase kinase 2 (Homo sapiens) (UniProt Q12851); conditions: at 0.1 µM
T5 sequence (whole entry): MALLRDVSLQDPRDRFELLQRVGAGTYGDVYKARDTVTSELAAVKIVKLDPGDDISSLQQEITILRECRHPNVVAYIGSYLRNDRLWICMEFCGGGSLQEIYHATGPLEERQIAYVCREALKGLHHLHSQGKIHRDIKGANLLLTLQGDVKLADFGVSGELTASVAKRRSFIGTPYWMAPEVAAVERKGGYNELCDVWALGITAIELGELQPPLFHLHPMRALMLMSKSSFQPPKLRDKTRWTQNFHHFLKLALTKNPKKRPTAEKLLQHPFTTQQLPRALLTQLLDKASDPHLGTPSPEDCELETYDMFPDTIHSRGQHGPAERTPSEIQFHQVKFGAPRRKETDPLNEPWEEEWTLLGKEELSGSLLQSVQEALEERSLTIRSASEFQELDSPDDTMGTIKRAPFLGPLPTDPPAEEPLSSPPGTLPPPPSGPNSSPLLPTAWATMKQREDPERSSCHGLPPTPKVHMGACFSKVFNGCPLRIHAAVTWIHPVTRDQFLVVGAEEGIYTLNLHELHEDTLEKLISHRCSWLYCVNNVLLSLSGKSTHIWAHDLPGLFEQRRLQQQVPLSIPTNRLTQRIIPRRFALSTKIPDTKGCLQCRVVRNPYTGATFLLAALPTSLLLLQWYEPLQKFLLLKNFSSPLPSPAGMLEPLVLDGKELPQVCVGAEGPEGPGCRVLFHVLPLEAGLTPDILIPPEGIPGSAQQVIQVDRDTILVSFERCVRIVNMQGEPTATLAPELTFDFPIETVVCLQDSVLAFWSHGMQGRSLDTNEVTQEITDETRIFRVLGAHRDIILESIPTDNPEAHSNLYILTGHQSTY

[19] = molecular target: T5, Mitogen-activated protein kinase kinase kinase kinase 2 (Homo sapiens); conditions: at 1 µM
[20] = molecular target: Mitogen-activated protein kinase kinase kinase kinase 4 (Homo sapiens) (UniProt O95819); conditions: at 0.1 µM

Non-receptor tyrosine-protein kinase TYK2 (Homo sapiens), sequence (P29597 whole entry): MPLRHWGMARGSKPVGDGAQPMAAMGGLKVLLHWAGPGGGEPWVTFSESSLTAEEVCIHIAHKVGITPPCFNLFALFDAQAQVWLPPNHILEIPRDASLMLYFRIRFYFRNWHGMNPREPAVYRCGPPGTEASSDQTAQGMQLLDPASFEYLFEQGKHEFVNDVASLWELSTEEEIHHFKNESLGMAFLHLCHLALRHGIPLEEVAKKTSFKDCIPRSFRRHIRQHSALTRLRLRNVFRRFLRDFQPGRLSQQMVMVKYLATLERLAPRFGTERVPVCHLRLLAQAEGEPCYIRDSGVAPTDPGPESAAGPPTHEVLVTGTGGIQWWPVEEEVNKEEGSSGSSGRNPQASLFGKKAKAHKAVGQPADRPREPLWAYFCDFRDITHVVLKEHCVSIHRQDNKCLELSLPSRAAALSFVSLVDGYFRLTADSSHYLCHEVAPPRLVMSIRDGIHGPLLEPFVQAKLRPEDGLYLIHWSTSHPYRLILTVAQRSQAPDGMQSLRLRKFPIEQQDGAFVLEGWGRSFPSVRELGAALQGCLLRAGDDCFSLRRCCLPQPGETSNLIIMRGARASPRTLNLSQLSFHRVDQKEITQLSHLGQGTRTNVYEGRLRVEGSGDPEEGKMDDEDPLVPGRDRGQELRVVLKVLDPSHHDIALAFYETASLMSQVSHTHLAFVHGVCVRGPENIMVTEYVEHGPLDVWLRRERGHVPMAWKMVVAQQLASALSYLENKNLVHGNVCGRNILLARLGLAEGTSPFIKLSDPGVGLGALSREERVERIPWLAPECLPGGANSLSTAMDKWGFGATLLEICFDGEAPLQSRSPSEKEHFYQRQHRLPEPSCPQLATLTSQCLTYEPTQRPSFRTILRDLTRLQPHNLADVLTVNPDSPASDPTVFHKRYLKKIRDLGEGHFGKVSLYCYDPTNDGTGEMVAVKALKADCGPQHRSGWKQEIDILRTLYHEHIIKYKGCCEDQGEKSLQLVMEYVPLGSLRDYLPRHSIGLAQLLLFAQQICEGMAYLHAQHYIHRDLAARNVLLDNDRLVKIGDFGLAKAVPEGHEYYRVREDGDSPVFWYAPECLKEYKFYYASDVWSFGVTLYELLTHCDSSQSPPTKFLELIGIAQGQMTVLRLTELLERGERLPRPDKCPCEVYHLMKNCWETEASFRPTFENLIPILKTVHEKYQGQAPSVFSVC
NT-3 growth factor receptor (Homo sapiens), sequence (Q16288 32-839 limits assumed): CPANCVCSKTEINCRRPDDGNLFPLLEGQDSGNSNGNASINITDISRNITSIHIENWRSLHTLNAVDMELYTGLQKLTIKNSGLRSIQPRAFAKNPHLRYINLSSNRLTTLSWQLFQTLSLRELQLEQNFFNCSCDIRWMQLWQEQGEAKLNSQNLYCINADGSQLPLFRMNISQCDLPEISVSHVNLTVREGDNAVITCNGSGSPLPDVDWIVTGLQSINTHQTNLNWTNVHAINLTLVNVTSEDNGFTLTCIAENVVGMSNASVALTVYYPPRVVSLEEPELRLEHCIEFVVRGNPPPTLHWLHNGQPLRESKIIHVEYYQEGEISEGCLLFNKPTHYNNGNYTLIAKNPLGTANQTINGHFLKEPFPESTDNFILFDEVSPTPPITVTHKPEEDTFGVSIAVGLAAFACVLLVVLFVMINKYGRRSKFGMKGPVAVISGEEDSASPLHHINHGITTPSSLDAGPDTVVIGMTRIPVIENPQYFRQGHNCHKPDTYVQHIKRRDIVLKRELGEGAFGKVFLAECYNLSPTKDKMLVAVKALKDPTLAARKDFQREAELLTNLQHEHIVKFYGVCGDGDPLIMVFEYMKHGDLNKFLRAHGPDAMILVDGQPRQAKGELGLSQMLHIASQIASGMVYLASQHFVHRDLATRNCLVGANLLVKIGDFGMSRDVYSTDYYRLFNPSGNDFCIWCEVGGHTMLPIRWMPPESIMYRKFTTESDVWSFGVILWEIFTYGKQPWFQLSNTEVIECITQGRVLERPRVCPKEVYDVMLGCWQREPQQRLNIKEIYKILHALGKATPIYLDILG
High affinity nerve growth factor receptor (Homo sapiens), sequence (P04629 33-796 limits assumed): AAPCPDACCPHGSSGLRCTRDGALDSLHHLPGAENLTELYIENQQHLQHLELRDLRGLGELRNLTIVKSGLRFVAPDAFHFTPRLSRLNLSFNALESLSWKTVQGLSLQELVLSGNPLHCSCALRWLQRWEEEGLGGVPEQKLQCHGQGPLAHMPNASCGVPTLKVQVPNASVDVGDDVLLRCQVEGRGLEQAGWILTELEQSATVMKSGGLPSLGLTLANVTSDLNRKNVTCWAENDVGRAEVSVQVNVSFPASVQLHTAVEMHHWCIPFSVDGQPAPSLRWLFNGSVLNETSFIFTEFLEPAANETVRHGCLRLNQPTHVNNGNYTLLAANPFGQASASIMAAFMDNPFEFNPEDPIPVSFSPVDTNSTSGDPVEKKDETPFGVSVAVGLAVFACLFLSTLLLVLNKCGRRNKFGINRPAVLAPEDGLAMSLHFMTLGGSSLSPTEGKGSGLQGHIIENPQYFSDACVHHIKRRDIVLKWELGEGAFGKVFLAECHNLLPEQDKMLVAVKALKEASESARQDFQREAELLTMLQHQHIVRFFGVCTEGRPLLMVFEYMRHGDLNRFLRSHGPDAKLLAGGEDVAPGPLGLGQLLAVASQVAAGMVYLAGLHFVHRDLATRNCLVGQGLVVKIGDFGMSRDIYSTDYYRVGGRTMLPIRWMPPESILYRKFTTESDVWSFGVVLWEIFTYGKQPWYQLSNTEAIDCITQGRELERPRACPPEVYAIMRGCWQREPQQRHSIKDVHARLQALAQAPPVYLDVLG
Serine/threonine-protein kinase 10 (Homo sapiens), sequence (O94804 whole entry, looked up): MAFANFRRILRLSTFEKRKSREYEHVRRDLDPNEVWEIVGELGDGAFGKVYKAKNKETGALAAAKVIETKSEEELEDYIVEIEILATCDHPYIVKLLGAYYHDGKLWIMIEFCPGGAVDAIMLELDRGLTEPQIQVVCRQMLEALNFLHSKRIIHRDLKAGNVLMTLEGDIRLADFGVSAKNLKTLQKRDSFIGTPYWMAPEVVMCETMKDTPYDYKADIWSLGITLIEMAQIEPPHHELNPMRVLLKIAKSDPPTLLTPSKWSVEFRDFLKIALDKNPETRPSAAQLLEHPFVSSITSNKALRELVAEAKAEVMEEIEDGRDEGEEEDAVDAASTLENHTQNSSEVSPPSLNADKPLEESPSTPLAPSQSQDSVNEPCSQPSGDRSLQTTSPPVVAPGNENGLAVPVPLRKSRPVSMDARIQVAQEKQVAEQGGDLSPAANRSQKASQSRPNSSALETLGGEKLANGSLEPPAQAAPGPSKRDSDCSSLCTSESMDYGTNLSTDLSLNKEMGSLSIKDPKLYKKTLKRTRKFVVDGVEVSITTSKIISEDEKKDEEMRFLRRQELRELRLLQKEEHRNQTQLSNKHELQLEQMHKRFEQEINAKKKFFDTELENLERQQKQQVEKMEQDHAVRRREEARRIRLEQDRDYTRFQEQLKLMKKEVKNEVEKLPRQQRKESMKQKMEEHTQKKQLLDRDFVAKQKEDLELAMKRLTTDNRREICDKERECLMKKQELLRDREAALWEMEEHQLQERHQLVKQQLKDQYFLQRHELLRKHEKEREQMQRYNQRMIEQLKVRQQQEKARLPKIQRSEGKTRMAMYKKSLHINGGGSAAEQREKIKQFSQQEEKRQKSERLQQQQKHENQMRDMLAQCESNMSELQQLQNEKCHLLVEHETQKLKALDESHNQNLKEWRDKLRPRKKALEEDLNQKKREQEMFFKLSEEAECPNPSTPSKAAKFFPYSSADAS
Aurora kinase B (Homo sapiens), sequence (Q96GD4 whole entry): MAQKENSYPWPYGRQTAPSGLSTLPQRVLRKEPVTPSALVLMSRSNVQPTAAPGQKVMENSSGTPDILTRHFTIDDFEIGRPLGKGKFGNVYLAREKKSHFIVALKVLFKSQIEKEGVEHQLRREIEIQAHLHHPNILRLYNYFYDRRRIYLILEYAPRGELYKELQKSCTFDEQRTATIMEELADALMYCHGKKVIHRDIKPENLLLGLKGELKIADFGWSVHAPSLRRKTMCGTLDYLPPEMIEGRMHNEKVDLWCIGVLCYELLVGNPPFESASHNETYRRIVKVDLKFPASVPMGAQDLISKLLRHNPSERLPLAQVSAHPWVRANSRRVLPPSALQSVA
BDNF/NT-3 growth factors receptor (Homo sapiens), sequence (Q16620 32-822 limits assumed): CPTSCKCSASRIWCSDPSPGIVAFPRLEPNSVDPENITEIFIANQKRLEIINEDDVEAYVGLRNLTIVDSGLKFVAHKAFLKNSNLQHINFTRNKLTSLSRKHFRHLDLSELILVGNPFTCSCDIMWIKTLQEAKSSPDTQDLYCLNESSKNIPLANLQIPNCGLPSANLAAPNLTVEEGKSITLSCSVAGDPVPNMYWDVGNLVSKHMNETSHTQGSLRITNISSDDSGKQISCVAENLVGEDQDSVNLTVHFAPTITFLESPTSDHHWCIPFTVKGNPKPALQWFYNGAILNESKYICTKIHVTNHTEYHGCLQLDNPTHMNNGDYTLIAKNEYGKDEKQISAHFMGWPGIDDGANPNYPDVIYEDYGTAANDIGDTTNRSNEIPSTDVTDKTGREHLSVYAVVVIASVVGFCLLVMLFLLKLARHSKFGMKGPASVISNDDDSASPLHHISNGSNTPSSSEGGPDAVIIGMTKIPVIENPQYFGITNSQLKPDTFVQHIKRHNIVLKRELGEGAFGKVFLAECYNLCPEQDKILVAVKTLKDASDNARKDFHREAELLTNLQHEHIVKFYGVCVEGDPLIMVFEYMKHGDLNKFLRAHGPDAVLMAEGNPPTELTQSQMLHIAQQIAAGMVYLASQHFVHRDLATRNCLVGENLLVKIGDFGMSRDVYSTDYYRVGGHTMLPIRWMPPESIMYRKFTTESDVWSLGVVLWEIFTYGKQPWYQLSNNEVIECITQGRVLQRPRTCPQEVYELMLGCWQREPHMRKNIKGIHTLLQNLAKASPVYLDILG

Structure (SMILES)	inhibition [1]	inhibition [2]	inhibition [3]	inhibition [4]	inhibition [5]	inhibition [6]	inhibition [7]	inhibition [8]	inhibition [9]	inhibition [10]	inhibition [11]	inhibition [12]	inhibition [13]	inhibition [14]	inhibition [15]	inhibition [16]	inhibition [17]	inhibition [18]	inhibition [19]	inhibition [20]
CS(=O)(=O)Nc1ccc(-c2cc(-c3ccccc3)cc(C(N)=O)c2N)cc1	3.74%	1.96%	2.61%	1.09%	0.08%	0.48%	2.13%	-1.8%	3.01%	1.29%	1.71%	1.93%	5.23%	0.13%	4.66%	2.01%	4.84%	-1.83%	1.34%	3.1%
NS(=O)(=O)c1ccc(N/N=C2\C(=O)Nc3ccc(C(=O)NCc4ccncc4)cc32)cc1	33.7%	13%	60%	19.2%	66.2%	2.66%	5.17%	-8.31%	69.2%	6.11%	54.9%	3.41%	11%	1.92%	14.6%	4.56%	9.47%	0.75%	4.07%	11.2%
Cc1nnc(-c2cccc(-c3ccc(C(=O)NCC4CC4)cc3)c2)o1	1.38%	2.02%	4.55%	3.7%	3.95%	2.44%	3.16%	-5.67%	0.98%	1.82%	7.79%	3.21%	3.09%	1.3%	-4.74%	6.23%	7.39%	1.46%	3.14%	7.44%
COc1c(C(N)=O)cc(-c2ccc(Cl)cc2)cc1-c1ccc(S(N)(=O)=O)cc1	4.22%	2.88%	3.12%	2.54%	2.2%	9.73%	4.4%	-0.68%	12.9%	2.86%	3.86%	2.21%	3.28%	-0.05%	0.52%	5.14%	6.24%	0.59%	2.11%	6.38%
Nc1ncnc2occ(-c3ccc(NC(=O)Nc4cc(C(F)(F)F)ccc4F)cc3)c12	89.2% and 97%	54.8% and 40.6%	90.7% and 88.5%	52.9% and 39.5%	92.8% and 85.3%	3.14% and 1.59%	5.09% and 0.12%	-1.29% and 0.57%	21.4% and 7.71%	3.16% and -1.11%		24.4% and 17.3%	69.9% and 55.9%	13.4% and 13.3%	92.5% and 68.8%	25% and 20.8%	69.2% and 63.1%	35.8% and 34.4%	66.3% and 65.5%	7.35% and 0.68%
O=C1Nc2ccccc2/C1=C1\CCc2cc(O)ccc21	70.6%	28.6%	78%	28%	77.5%	2.88%	8.68%	-2.35%	31.4%	8.42%	70.9%	44.8%	80.5%	53.7%	93.4%	6.67%	16.1%	12.1%	52.6%	23.3%
Nc1nonc1-c1nc2cnccc2n1C1CC1	0.83% and 3.35%	1.21% and 3.09%	3.17% and -0.36%	2.17% and 1.89%	3.84% and 1.11%	4.13% and -0.96%	5.76% and -3.04%	-4.88% and 0.09%	5.15% and -6.34%	3.77% and -2.63%	10.7% and -0.07%	5.82% and -0.78%	11.3% and 1.86%	4.22% and -3.73%	11.6% and -0.49%	7.02% and 3.14%	15.1% and 14.1%	3.53% and 3.38%	14.3% and 12.8%	11.1% and 7.77%
CCS(=O)(=O)c1ccc(OC)c(Nc2ncc(-c3cccc(F)c3)o2)c1	42.8%	10%	47.2%	12%	48.1%	17.2%	56%	-0.94%	8.85%	7.01%	26.8%	4.7%	3.78%	0.03%	5.54%	12%	24.3%	1.31%	8.13%	6.47%
Fc1cccc(COc2ccc(Nc3ncncc3C#Cc3ccccc3)cc2Cl)c1	2.13%	2.56%	5.8%	2.81%	6.63%	1.94%	3.56%	-4.7%	8.47%	2.33%	9%	-1.58%	6%	1.15%	-2.38%	2.78%	11.7%	0.81%	0.54%	6.19%
CN1CCN(Cc2ccc(-c3cc4ncnc(Nc5ccc(OCc6cccc(F)c6)c(Cl)c5)c4s3)o2)CC1	3.16% and 2.15%	3.04% and 3.64%	2.54% and 4.97%	2.27% and 4.29%	3.84% and 5.78%	-1.05% and 3.1%	5.76% and 4.28%	-2.41% and -3.9%	8.37% and 11.4%	1.75% and 2.97%	6.51% and 11.8%	16% and 13%	45.6% and 53%	4.18% and 3.42%	26.1% and 40.5%	17.4% and 22.1%	56.8% and 67%	2.1% and 1.95%	13% and 8.01%	2.96% and 6.93%
COc1cc2c(cc1Nc1nc(Nc3cccc(F)c3C(N)=O)c3cc[nH]c3n1)N(C(=O)CN1CCN(C(C)C)CC1)CC2	0.01%	-0.13%	0.84%	-1.97%	-0.99%	7.39%	3.01%	0.12%	47.7%	0.69%	0.34%	1.62%	2.41%	-0.27%	3.25%	2.03%	5.12%	1.69%	11.3%	0.45%
COC(=O)Nc1nc2cc(Oc3ccc(NC(=O)Nc4ccccc4)cc3)ccc2[nH]1	0.28%	1.72%	3.06%	4.04%	7.05%	1.84%	1.98%	-2.96%	4.66%	2.47%	3.53%	11.9%	24.9%	28.9%	42.6%	9.63%	14.7%	1.5%	0.87%	3.39%
CCN1CCC(C(=O)Nc2n[nH]c3nnc(-c4cccc(F)c4F)cc23)CC1	4.28%	0.46%	1.47%	2.09%	0.96%	-0.15%	1.19%	3.04%	2.28%	2.41%	0.34%	-0.39%	3.97%	0.94%	5.27%	-0.44%	-0.07%	2.45%	3.52%	3.47%
COc1cc(N2CCN(C(C)C)CC2)ccc1Nc1nc(Nc2cccc3ncccc23)c2cc[nH]c2n1	1.49%	0.73%	0.22%	0.87%	0.74%	0.48%	3.98%	-4.59%	69.5%	0.64%	4.47%	0.66%	4.9%	0.27%	-0.31%	1.54%	0.74%	2.02%	2.89%	1.88%
